From PubChem BioAssay AID2680 (National Center for Advancing Translational Sciences (NCATS), 2010)
The other results are listed elsewhere or left out. Records with an inconclusive call do not appear. A number with no mark means an inactive call. The source made the active and inactive calls. The call rests on the fitted dose curve; in most records, active means well fitted inhibition curve with a large enough effect; inconclusive means small, poorly fitted or top-dose-only effect; inactive means no such curve, though single readings can be large or run the other way.

target: Glutathione-independent formaldehyde dehydrogenase (Pseudomonas putida) (UniProt P46154); assay: Counterscreen for JMJD2E Inhibitors: qHTS Assay for Inhibitors of Formaldehyde Dehydrogenase (FDH); conditions: FDH enzyme assay, NADH fluorescence kinetic; series mostly up to 56.7 µM; activity, negative = inhibition: at the top concentration
Procedure: This assay is a counterscreen for a related assay for inhibitors of JMJD2E. See AID 2147 for details. The JMJD2E assay utilized an FDH-coupled protocol. To screen for false positive results in the primary assay due to inhibition of the formaldehyde dehydrogenase coupled enzyme, an FDH-only assay was run using FDH as the enzyme (0.000025 U/uL final concentration) and 10 uM formaldehyde and 0.25 mM NAD+ as the substrate, and following the same fluidic protocol as described in AID 2147 for the coupled HTS assay. Actives in this assay are likely false positives of the primary HTS.
Assay is initiated by dispensing 3 uL of enzyme solution (4/3x final concentration) into a 1,536-well assay plate using a nanoliter solenoid-based dispenser (Beckman-Coulter, Fullerton, CA). After pintool transfer of compound solution, the assay plate is incubated at room temperature for 10 minutes, followed by a 1 uL addition of 4x substrate solution to initiate the reaction (final assay volume of 4 uL). The plate is then manually transferred into the ViewLux reader for kinetic measurements.

Sequence of Glutathione-independent formaldehyde dehydrogenase (Pseudomonas putida) (P46154 whole entry, looked up): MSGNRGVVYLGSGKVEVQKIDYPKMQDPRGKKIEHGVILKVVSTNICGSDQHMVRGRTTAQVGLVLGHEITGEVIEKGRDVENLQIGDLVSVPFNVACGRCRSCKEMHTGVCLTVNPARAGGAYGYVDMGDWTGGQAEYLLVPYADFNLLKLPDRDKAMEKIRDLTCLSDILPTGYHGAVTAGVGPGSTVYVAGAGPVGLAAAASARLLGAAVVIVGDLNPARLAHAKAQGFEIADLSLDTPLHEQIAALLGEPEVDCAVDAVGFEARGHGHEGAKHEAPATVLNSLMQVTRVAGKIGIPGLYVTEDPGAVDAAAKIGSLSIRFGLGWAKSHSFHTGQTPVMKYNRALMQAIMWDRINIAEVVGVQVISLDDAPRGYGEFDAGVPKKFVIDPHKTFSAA

| Structure (SMILES) | activity, negative = inhibition [%] | Potency |
| --- | --- | --- |
| Nc1ccc(Nc2cc(O)c3ncccc3c2)cc1 | -9.09 | – |
| COc1ccc(Cl)cc1CSc1ncn[nH]1 | – | 316 nM (active) |
| Cc1ccc(N2C(=O)CC(Sc3ncn[nH]3)C2=O)cc1 (configuration not stated) | – | 316 nM (active) |
| O=C1CC(Sc2ncn[nH]2)C(=O)N1c1ccccc1 (configuration not stated) | – | 316 nM (active) |
| Oc1ccc(/C=C/c2c(F)cccc2F)c2cccnc12 | -18.2 | – |
| Oc1cccc2cc(-c3ccncc3)cnc12 | -18.2 | – |
| Oc1c(CN2CCCC2)cc(COCc2ccccc2)c2cccnc12 | -18.2 | – |
